Pf Dd2 inh: qHTS Primary assay for Inhibitors of Plasmodium falciparum Dd2 growth in vitro; P. falciparum Dd2 growth, SYBR Green, 72 h; Potency, µM (series often up to 28.9 µM), hits mostly inhibitors; 4.3% of 120,000 active; AID 1347417, 2020; active means well fitted inhibition curve with a large enough effect; further: nearly all actives have a fitted effect of over 65% in size
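Readout: SYBR Green fluorescence, 485 nm excitation, 535 nm emission, after ~16 h lysis at 37C. Before that, Dd2-infected red cells (2.5% hematocrit) grew 72 h with compound, 29 uM top final concentration.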
Large screens that a line does not name were inactive. The full list was thinned out, with hits kept by preference.

COC(=O)C1=C(C)N=C2SC=C(CC(=O)NC3CC4CCC3C4)N2C1c1ccsc1 (stereo not drawn)	none
CCSc1ncc(CN2CC[C@@H](NC(=O)c3cnccn3)[C@H](O)C2)cn1	none
Cc1ccc(C(=O)N2CCn3c(nn(-c4cccc(Cl)c4)c3=O)C2)cc1	none
CC(C)N1C[C@H](O)C[C@H]1c1nc(-c2cccc([N+](=O)[O-])c2)no1	none
COCCCNC(=O)c1ccc(Cn2c(SCc3cccc(C)c3)nc3cccnc32)cc1	none
O=C(CN1CCC2(CC1)NC(=O)CC2C(=O)O)NCc1ccco1 (stereo not drawn)	none
CCC1(N2CCN(C(=O)c3ccccc3C(F)(F)F)CC2)CCN(C(=O)C(C)C)C1 (stereo not drawn)	none
Cc1cc(C)cc(N2CC(c3nc(-c4cccc(Cl)c4)no3)CC2=O)c1 (stereo not drawn)	none
O=C(Cn1c(=O)n(CC2CCC(C(=O)NCCc3ccccc3)CC2)c(=O)c2ccccc21)Nc1cccc(F)c1 (stereo not drawn)	none
O=c1[nH]c(C2CCN(CC3CCCC3)CC2)nc2ccc(F)cc12	none
Cc1ccc(-c2cnc([C@@H]3COCCN3C)[nH]2)cc1	none
Cc1ccc(NC(=O)CSc2nc(-c3ccc(F)cc3)nc3c2Cc2c(CO)cnc(C)c2O3)cc1C	none
COc1ccc(Cc2noc(-c3ccc(N(C)Cc4nonc4C)nc3)n2)cc1	none
Cc1ccc(C(=O)N2CCC3(CC2)CC(=O)Nc2ccccc2O3)cc1	none
O=C1NC2(CCCN(C(=O)c3ccccc3F)C2)Oc2ccccc21 (stereo not drawn)	none
COc1ccc(NC(=O)c2c(NC(=O)C(F)(F)F)sc3c2CCCCC3)cc1	Pf Dd2 inh 3.2µM
Cc1ccc(S(=O)(=O)Nc2ccc(C)n(CC(=O)NCc3ccccc3)c2=O)cc1	none
CNC(=O)[C@@H]1C[C@H](Oc2cccnc2)CN1C(=O)CCc1c[nH]c2ccccc12	none
COc1ccc(-c2ccc3nc(-c4cc(C)cc(C)c4)oc3c2)c(OC)c1OC	none
CC(C)(O)C#Cc1ccc(CN2CCCC(CCC(=O)Nc3ccccc3F)C2)s1 (stereo not drawn)	none
Cc1nnc2n1C(C)CN(C(=O)COc1ccc(-n3cnnn3)cc1)C2 (stereo not drawn)	none
NC(=O)[C@@H]1CN(C(=O)c2ccccc2F)C[C@H]1COc1ccccc1	none
COc1ccc(NC(=O)O[C@@H]2CO[C@H]3[C@@H]2OC[C@@H]3NC(=O)Nc2cccc(C(F)(F)F)c2)cc1	none
CC1CCN(C(=O)C2CCN(c3nc(-c4ccccc4)nc4c3CCC4)CC2)CC1	none
COCCn1c(SCC(=O)c2ccc(C)cc2C)nc2cc(C(=O)NC3CCCC3)ccc2c1=O	none
Cc1ccc(NC(=O)Nc2cc3c(cc2N2CCCCC2)n(C)c(=O)n3C)cc1Cl	none
C1CC(COCCc2noc(C3CNC3)n2)CCO1	Pf Dd2 inh 11µM
COc1cccc(CC(=O)N2CCC3(CC2)OC(=O)N(Cc2ccccc2F)C3(C)c2ccccc2)c1 (stereo not drawn)	none
Cc1ccc(NC(=O)C2CCCN(S(=O)(=O)c3ccc(F)cc3)C2)cc1 (stereo not drawn)	none
C=CCNC(=O)N[C@H]1C[C@@H](C(=O)N[C@@H](C(=O)OC)C(C)C)N(C(=O)CSC)C1	none
CC(=O)N1CCn2cc(C(=O)NCc3ccc(Cl)nc3)nc2C1	none
CN1CCN(c2ccc(-c3noc([C@@H]4CCCN4Cc4ccccc4)n3)cn2)CC1	Pf Dd2 inh 7.9µM
CCOC(=O)N1CCc2c(sc(NCc3sccc3C)c2C(=O)Nc2cc(Cl)ccc2OC)C1	none
Cc1cccc(NC(=O)c2c(NC(=O)c3ccccc3)sc3c2CCCC3)c1	none
Cc1ccc(S(=O)(=O)c2cn(C)c3cc(N4CCCC4)c(F)cc3c2=O)c(C)c1	Pf Dd2 inh 10µM
CN1C(=O)C2(SCC(=O)N2c2ccc(Cl)cc2)c2ccccc21 (stereo not drawn)	none
Cc1noc(C)c1S(=O)(=O)N1CCC2(C1)C(=O)Nc1ccccc12 (stereo not drawn)	none
CCOc1cc(=O)n2c(c1C(=O)NC1CC1)CCCCC2	none
COc1ccccc1OC(C)C(=O)NCC1(N2CCOCC2)CCCCC1 (stereo not drawn)	none
Cc1nc(NCc2csc(-c3cnccn3)n2)cc(C2CC(O)C2)n1 (stereo not drawn)	none
O=C1c2[nH]nc(-c3ccccc3O)c2C(c2ccc(Cl)cc2)N1CCc1ccccc1 (stereo not drawn)	Pf Dd2 inh 8.91µM
Cc1ccc(NC(=O)CC2=C3CCCCC3N(C)C2=O)cc1 (stereo not drawn)	none
Cc1cc(C)cc(NC(=O)c2sc3nc(-c4ccccc4)cn3c2C)c1	none
COc1cccc(-c2noc(CC3CCN(C(=O)c4ccc(N(C)C)cc4)CC3)n2)c1	Pf Dd2 inh 5.01µM
COc1ccc(C2(C(=O)NCc3ccc4ccccc4c3)CCOCC2)cc1	none
Cc1ccc2oc(C(=O)Nc3ccc(S(=O)(=O)N4CCCC(C)C4)cc3)cc(=O)c2c1 (stereo not drawn)	none
Cc1ccc(OC2(C(=O)NCC3COc4ccccc4O3)CCNCC2)cc1 (stereo not drawn)	none
COc1cccc(-c2ccccc2NC(=O)C2CCN(Cc3cc(F)ccc3F)CC2)c1	none
COc1ccc(NC(=O)/C=C\C(=O)N(c2ccc(C(C)C)cc2)C(C(=O)NCc2ccco2)c2ccc(C)cc2)cc1 (stereo not drawn)	Pf Dd2 inh 10µM
CS(=O)(=O)N[C@@H]1[C@@H](NC(=O)CCC2=NNC(=O)CC2)[C@H]2CCO[C@H]21	none
Cc1noc(C)c1CC(=O)NCC1CCN(c2cc(-c3ccc(F)cc3)[nH]n2)CC1	none
OC(COc1ccccc1CNCCc1ccccc1)CN1CCSCC1 (stereo not drawn)	Pf Dd2 inh 1.58µM
COc1ccc(-c2nc(C)nc3c2CCN([S+](=O)([O-])c2cccc(C(F)(F)F)c2)CC3)cc1	none
COCCCNC(=O)c1c(C)noc1-c1cc(OC)c(OC)c(OC)c1	none
CCN(CC)CCCNC(=O)c1nn(C)c2c1CSc1ccccc1-2	Pf Dd2 inh 5.6µM
C[S+](=O)([O-])N1Cc2ccccc2CC2(CCCN(CCc3ccccc3)C2)C1 (stereo not drawn)	none
CCCN1C(=O)c2[nH]nc(-c3ccccc3O)c2C1c1cccc(OCc2ccccc2)c1 (stereo not drawn)	Pf Dd2 inh 4.47µM
CCN(CC)c1ccc(C(=O)N2CCC(c3c[nH]c4ccccc34)(c3c[nH]c4ccccc34)CC2)cc1	Pf Dd2 inh 3.98µM
COc1ccc(-c2cc(C(C)=O)c(C)n2CCC(=O)NCc2ccccc2OC)cc1	none
CCOCc1nc(C2CCCN2C(=O)NCCC(=O)OCC)no1 (stereo not drawn)	none
O=C(c1nccs1)c1cccnc1N1CCNCC(O)C1 (stereo not drawn)	none
N#Cc1ccc(CN2CCc3nc(C(=O)NCc4cccc(F)c4)oc3CC2)cc1	none
COc1ccccc1NC(=O)CC1CCCN(c2cnn(C)c(=O)c2)C1 (stereo not drawn)	none
COc1ccc(C(=O)Nc2ccc(-c3nnc4n3CCCCC4)cc2)cc1	none
O=C(CCN1CCCO1)N[C@@H]1COCC[C@@H]1OCc1ccccc1	none
c1cc(-c2cc3c(ccn3Cc3ccncc3)c(N3CCOCC3)n2)c2[nH]ncc2c1	none
COc1ccc(CN2C[C@H]3CN(C(=O)NCc4ccccc4)CCN3C2=O)cc1	none
CC(C)C(=O)N1CCCCCNC(=O)[C@@H]2CCCC[C@@H]21	none
COc1ccc(-c2noc([C@@H](C)NCC3CCCCC3)c2C(=O)O)cc1	none
COC[C@H]1CCCN1Cc1nc(C2(O)CCN(Cc3ccc(F)cc3)CC2)cs1	Pf Dd2 inh 7.9µM
COc1ccc(NC(=O)c2ccc3c(c2)OCCN(C2CCC2)C3)cn1	Pf Dd2 inh 11.2µM
O=C(NCc1ccc2c(c1)OCO2)C1CCCN1c1nc2ncccc2o1 (stereo not drawn)	none
COc1ccc(-c2noc([C@@H](C)NC(=O)c3cc(C)n(C)n3)c2C(=O)O)cc1	none
